GLD-1 TGE inh: GLD-1-TGE RNA interaction inhibition (C. elegans); purified GLD-1 + fluorescein TGE RNA, fluorescence polarization; inhibition, % at 5.96 µM; Q17339; 0.44% of 320,000 active;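 active = percent inhibition above a per-plate cutoff, the plate mean of test compounds plus 3 SD, cut at about 30% in these data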;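 note: 0% = DMSO wells with GLD-1 and probe and 100% = wells lacking GLD-1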
Bcl-xL primary: inhibitors of human Bcl-xL; Q07817; GST-Bcl-xL / FITC-Bim BH3 peptide fluorescence polarization; inhibition, % at 10.9 µM; 0.7% of 320,000 active; AID 2129;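 active = inhibition above the mean of all tested compounds plus 3 SD, cutoff set per campaign, cut at about 30% in these data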;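 note: 0% = DMSO wells and 100% = unlabeled Bim-BH3 peptide competitor; inhibitors lower millipolarization by displacing the labeled peptide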
EBV gp42 inh: EBV gp42 inhibition; Q1HVG2; Fluorescence polarization binding assay, mP read-out; inhibition, % (tested at 21.74 µM); 0.42% of 220,000 active; in the data active = inhibition above about 50%
eLon inh: inhibitors of E. coli Lon protease; inhibition, % at 7.94 µM; 0.42% of 360,000 active; purified E. coli Lon protease, fluorescence polarization; P0A9M0; in the data active = inhibition above about 13%, passing the limit was not always enough;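 note: 0% = enzyme with probe and DMSO and 100% = no enzyme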
MCL1-BIM inh: disrupts human MCL1 binding to BIM-BH3 peptide; inhibition, % at 10.9 µM; 0.68% of 320,000 active; GST-MCL1 / FITC-Bim-BH3 fluorescence polarization; AID 2057; Q07820;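 active = inhibition above the mean inhibition of all tested compounds plus 3 SD, set per campaign, cut at about 40% in these data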;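 note: 0% = DMSO wells and 100% = unlabeled Bim-BH3 peptide control; higher means more loss of mP so more displacement of Bim peptide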
MEX-5 binding: C. elegans MEX-5 TCR-2 RNA binding activity | MEX-5/FITC-TCR2 RNA binding, fluorescence polarization; active compounds read low | activity score (negative = inhibition of binding), % at 10 µM | 0.38% of 300,000 active | AID 1832;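 active = inhibition past about -25% in most replicates, and total fluorescence under double the plate's negative control median, limit read from the data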;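 note: 0% = DMSO and -100% = 5 µM competing unlabeled TCR2 RNA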
The depositor's hits bear a star; ? = inconclusive; . = no result shown. The list is not random: actives were taken first. Their share in the collection is about 1.4%.

SMILES	GLD-1 TGE inh	Bcl-xL primary	EBV gp42 inh	eLon inh	MCL1-BIM inh	MEX-5 binding
O=C(NC1CCCC1)c1cccc2c1C(=O)c1ccc(N3CCCCC3)cc1S2(=O)=O	-3	5	.	-22	-6	.
CC(C)N1CCc2c(sc(N)c2C#N)C1	-75	47*	-20	-64	43*	?
Fc1ccccc1C(c1nnnn1C1CCCC1)N1CCN(Cc2ccccc2)CC1 (stereo not given)	5	4	85*	1	5	-1
CC1(C)Cc2c(C#N)c(N3CCN(C(=O)c4ccccc4Cl)CC3)nc(-c3ccco3)c2CS1	13	33*	-19	-12	43*	4
N=c1oc2cc(O)ccc2cc1C(=O)Nc1nc2ccccc2s1	-30	0	54*	-148	-24	-11
COc1ccc(CNC(=O)CCc2ccc(S(=O)(=O)N3CCCCCC3)cc2)cc1OC	.	.	.	-4	.	.
CCOC(=O)c1c(NC(=O)CC2Nc3ccccc3NC2=O)sc(C)c1C (stereo not given)	-6	1	-120	-2	-10	-35*
O=C1NC2=C(C(=O)CCC2)C(c2ccccc2)N1 (stereo not given)	-5	2	.	1	-5	-1
CC1=NN(C(N)=S)C(=O)C1N=Nc1cccc(C(=O)O)c1 (stereo not given)	.	.	.	-6	.	-30*
Cn1c(=O)c2[nH]c(CN(Cc3ccccc3)Cc3ccccc3)nc2n(C)c1=O	34*	-4	8	7	-2	1
Cc1ccc(CNC(=O)c2c(-c3ccccc3Cl)noc2C)cc1	-1	-1	.	-3	-1	0
CC(C)c1cc(C(=O)N2CCCC(C(=O)c3ccc4ccccc4c3)C2)on1 (stereo not given)	5	4	-10	1	0	0
CN(C)Cc1csc(NC(=O)Nc2ccccc2-c2ccccc2)n1	.	.	.	-15	.	.
CC(=O)Nc1cccc(-c2ccnc3c2CC(C(=O)NCc2ccc(N4CCN(C)CC4)cc2)O3)c1 (stereo not given)	.	.	.	-7	.	.
COc1cc2c(cc1NC(=O)CN1C(=O)NC3(CCc4ccccc43)C1=O)oc1ccccc12 (stereo not given)	9	1	62*	4	-7	3
Cc1ccc(S(=O)(=O)NNC(=S)Nc2ccc(Cl)cc2)cc1	0	-6	8	-2	-7	-3
Cc1ccc(OCC(=O)Nc2ccc3c(c2)C(=O)NC3=O)cc1	-2	2	.	0	-1	0
CC1(O)C(=O)C=C2C=C(C3CC3)OC=C2C1=O (stereo not given)	23	21	.	.	31	-60*
Cc1cc(C)n(Cc2ccc(C(=O)N/N=C/c3ccc(-c4ccc([N+](=O)[O-])cc4)o3)o2)n1	-4	50*	.	-19	43*	-3
Cc1ccc(C(=O)/C=C/Nc2cccc(O)c2)cc1	13	40*	-12	0	40*	-2
COc1cccc(-c2cc(C(F)(F)F)c3c(N)c(C#N)sc3n2)c1	-2	27	-37	.	46*	-4
O=C(NCc1ccc(OC(F)(F)F)cc1)c1cccc2c1C(=O)c1ccc(N3CCCCC3)cc1S2(=O)=O	0	.	.	-3	.	.
O=c1c2c(nc3nc(NCc4cccc5ccccc45)[nH]n13)CCC2	2	1	-7	-5	4	1
COc1ccc(CC(=O)NCc2ccc(F)cc2)cc1S(=O)(=O)N1CCOCC1	-11	-3	.	-2	-1	.
COCCN(CCOC)Cc1c(O)ccc2c1O/C(=C\c1ccc(C)o1)C2=O	-4	34*	.	-67	24	?
SMILES	GLD-1 TGE inh	Bcl-xL primary	EBV gp42 inh	eLon inh	MCL1-BIM inh	MEX-5 binding
O=C1c2ccccc2C(=O)N1Cc1ccc2c(c1)OCO2	11	3	-6	-1	0	-3
O=C(O)c1ccc(-n2c(/C=C/c3ccccc3)nc3ccccc3c2=O)cc1	-5	30*	.	-13	-1	-1
Cc1ccc(C2C3=C(CCCC3=O)Nc3[nH]c(=S)[nH]c(=O)c32)cc1 (stereo not given)	3	8	82*	2	-3	-1
COc1ccc(OC)c(NC(=O)COC(=O)CCCN=C2NS(=O)(=O)c3ccccc32)c1	0	.	.	1	.	.
Cc1ccccc1C(=O)Nc1nnc(CC(=O)N/N=C/c2ccco2)s1	1	2	-4	-1	9	-2
Cc1ccc(-c2n[nH]c(Cc3ccccc3)n2)cc1	-2	4	.	-1	7	-2
C=CCOC(=O)C(C#N)c1nc2ccccc2nc1N1CCN(c2ccccc2OC)CC1 (stereo not given)	-2	3	-28	-10	0	0

Screens: PubChem BioAssay, several laboratories
